Only some compounds are listed: those with a hit (about 12% of all), similar ones and a draw of the others.
Sfp PPTase inh: Sfp phosphopantetheinyl transferase inhibition; 3.5% of 310,000 active; Biochemical Sfp PPTase activity, qHTS; Q9F4F7; Potency, µM, for the others: largest response in the series, negative = inhibition, usual class: inhibitors; AID 1490;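 also: the enzyme is Sfp with the accession as filed and its product quenches rhodamine fluorescence; 0% = enzyme reaction without inhibitor and -100% = no enzyme wells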
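Fluorescence-quenching assay: 15 nM Sfp-PPTase preincubated 15 min at room temperature with compound, then 5 uM rhodamine-CoA and 12.5 uM BHQ-2-labelled YbbR peptide added. Fluorescence (ex 525/em 598 nm) read at start and after 30 min; difference gives rate.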
BAZ2B inh: inhibitors of human BAZ2B bromodomain; 4.4% of 360,000 active; AlphaScreen BAZ2B-H3K14Ac peptide displacement; Q9UIF8; Potency, µM (titrated, usually from 114 µM), for inactives: at the highest dose activity change, negative = inhibition, usual class: inhibitors; AID 504333; also: % is scaled to controls: 0 for no effect and ±100 for the full control effect; nearly all actives have a fitted effect of over 60% in size
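AlphaScreen displacement of biotin-H3(5-23)K14Ac peptide (50 nM final) from BAZ2B (50 nM final) in PBS pH 7.4, 0.01% Tween-20; complex preformed 30 min RT, then compounds (top 110 uM) 30 min RT, beads 20 min dark.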
L3MBTL1 block: L3MBTL1 (human) inhibition | Q9Y468 | AlphaScreen L3MBTL1–H3K9me1 peptide binding | Potency, µM (doses to about 57.1 µM), for the others: top-dose activity, negative = inhibition, hits mostly inhibitors | 0.66% of 230,000 active | AID 485360; also: % is scaled to controls: 0 for no effect and ±100 for the full control effect; nearly all actives have a fitted effect of over 60% in size
Target sequence (Q9Y468 whole entry, looked up): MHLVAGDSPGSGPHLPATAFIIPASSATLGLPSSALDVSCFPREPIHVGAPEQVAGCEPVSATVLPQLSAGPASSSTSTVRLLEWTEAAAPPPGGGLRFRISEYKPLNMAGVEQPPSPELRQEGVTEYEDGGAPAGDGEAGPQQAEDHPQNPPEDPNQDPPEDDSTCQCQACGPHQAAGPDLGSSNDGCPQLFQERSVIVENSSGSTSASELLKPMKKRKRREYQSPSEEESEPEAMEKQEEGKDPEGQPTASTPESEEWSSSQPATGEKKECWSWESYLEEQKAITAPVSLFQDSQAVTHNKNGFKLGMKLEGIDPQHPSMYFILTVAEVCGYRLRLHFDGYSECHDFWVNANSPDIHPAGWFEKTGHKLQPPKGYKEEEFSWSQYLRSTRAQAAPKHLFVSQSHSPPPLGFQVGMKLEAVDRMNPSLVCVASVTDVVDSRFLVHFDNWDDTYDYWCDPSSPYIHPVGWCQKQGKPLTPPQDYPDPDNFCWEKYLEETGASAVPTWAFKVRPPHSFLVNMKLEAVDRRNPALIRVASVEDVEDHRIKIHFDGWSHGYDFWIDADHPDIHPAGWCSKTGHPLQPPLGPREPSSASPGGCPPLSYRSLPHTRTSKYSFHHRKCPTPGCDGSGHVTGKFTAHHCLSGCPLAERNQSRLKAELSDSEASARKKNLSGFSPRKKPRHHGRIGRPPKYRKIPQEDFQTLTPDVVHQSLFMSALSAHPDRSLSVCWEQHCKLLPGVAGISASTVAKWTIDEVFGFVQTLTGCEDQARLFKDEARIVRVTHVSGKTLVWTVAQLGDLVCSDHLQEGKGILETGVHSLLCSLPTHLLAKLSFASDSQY
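First, the protein-peptide complex forms for 30 min at room temperature (L3MBTL1 50 nM, biotinylated H3K9me1 peptide 75 nM). Next, compounds are pin-transferred and incubated 30 min. Finally, AlphaScreen beads are added and read after 30 min.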
HP1b chromo inh: inhibitors of HP1-beta chromodomain binding to methylated histone tails | AlphaScreen HP1-beta / biotin-H3K9me3 peptide binding | Potency, µM (titrated, usually from 114 µM), for the others: at the top dose activity change, negative = inhibition, hits mostly inhibitors | 0.56% of 390,000 active | AID 540317; also: nearly all actives have a fitted effect of over 70% in size
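HP1-beta protein (50 nM final) preincubated 30 min at room temperature with biotinylated H3(1-18)K9me3 peptide (50 nM) in PBS pH 7.4, 0.01% Tween-20, then compound added for 30 min. AlphaScreen streptavidin donor/nickel chelate acceptor beads (10 ug/mL final), 30 min dark, luminescence read.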
G9a block: blocks human histone lysine methyltransferase G9a; G9a H3K9 monomethylation, AlphaScreen, 2 h; Potency, µM (top dose mostly 102 µM), for the others: at the highest dose activity, negative = inhibition, actives largely listed as inhibitors; AID 504332; Q96KQ7; 8.8% of 350,000 active; also: % is scaled to controls: 0 for no effect and ±100 for the full control effect; nearly all actives have a fitted effect of over 75% in size
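Quantitative HTS format: methyltransferase activity on a biotin-tagged H3K9 peptide is measured by AlphaScreen, using a rabbit anti-monomethyl-H3K9 antibody with streptavidin donor and anti-IgG acceptor beads. Final levels are 20 nM enzyme, 500 nM peptide, 20 uM SAM; 2 h RT.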
JMJD2A Tudor inh: blocks the human JMJD2A Tudor domain | O75164 | AlphaScreen JMJD2A-Tudor / H3K4me3 peptide binding | Potency, µM (series often up to 114 µM), for inactives: at the top dose activity change, negative = inhibition, usual class: inhibitors | 4.4% of 390,000 active; also: % is scaled to controls: 0 for no effect and ±100 for the full control effect; nearly all actives have a fitted effect of over 50% in size
* marks the source's active call; other numbers are inactive results; ? = inconclusive; nt = not tested or not shown; [ ] = dose if it differs, or a comment. Calls follow the shape of the dose curve; as a rule, active = well fitted curve in the direction sought with a large enough effect; inconclusive = small, poorly fitted or top-dose-only effect, or another doubt; inactive = no such curve, though single readings can be large; an effect the other way counts as inactive or inconclusive. Potency is read from the fitted curve at half-maximal effect.

SMILES	Sfp PPTase inh	BAZ2B inh	L3MBTL1 block	HP1b chromo inh	G9a block	JMJD2A Tudor inh
C=CCn1c(=O)[nH]c2nc3cc(N=CN(C)C)c(C)cc3nc2c1=O	50.1µM*	0.7%	nt	37.3%	?	2.0%
CCc1c(C)sc(NC(=O)c2cccs2)c1C#N	?	2.7%	7.4%	-7.3%	12.6µM*	-9.2%
COc1ccc(Cl)cc1NC(=O)Cn1nc(Cc2ccncc2)c2ccccc2c1=O	nt	-21.2%	nt	80.0%	-38.5%[59 µM]	-17.9%
O=C1NC(=O)/C(=C/c2ccccc2Oc2ccc(Cl)cc2)S1	16.8%	1.8%	6.6%	25.1%	-47.7%[59 µM]	-2.7%
Cc1cc2ccccn2c1C(=O)c1nc(NCc2ccccc2)ncc1Cl	-6.0%	?	?	33.5%	-36.7%	?
Cc1ccc2[nH]c3c(NCc4ccco4)ncnc3c2c1	-10.1%	?	-4.0%	-13.1%	50.1µM*	-33.3%
CCN(CC(=O)Nc1c(C(=O)OC)[nH]c2ccc(C)cc12)c1ccc2c(c1)OCO2	44.7µM*	39.8µM*	?	-6.9%	35.5µM*	44.7µM*
O=C(N/N=C/c1ccco1)c1ccc(NC(=O)c2ccc(Cl)cc2)cc1	-4.1%	1.6%	nt	13.8%	-7.5%	-14.0%
CNC(=S)N/N=C/c1cc(C)n(-c2ccc(Cl)c(Cl)c2)c1C	-8.3%	35.5µM*	-23.3%	?	44.7µM*	?
Cc1cccc(N(Cc2ccccc2)C(=O)CCl)c1	4.8%	6.1%	9.3%	60.9%	9.0%	18.0%
O=C(Nc1cccc2nsnc12)c1ccc(-c2ccc(Br)cc2)o1	39.8µM*	-31.6%	0.8%	15.1%	39.8µM*	2.7%
Cc1c(Cl)cccc1NC(=O)CCS(=O)(=O)c1ccc2c(c1)CC(=O)N2C	nt	-2.7%	nt	33.3%	1.8%[59 µM]	0.0%
CCc1ccc(OCC(=O)NNC(=S)NC(=O)C2CCCCC2)c(Br)c1	11.9%	-12.4%	nt	8.7%	?	?
Cc1ccn2c(Nc3ccccc3C)c(-c3ccccc3)nc2c1	nt	?	nt	1.2%	-62.6%[59 µM]	-20.2%
Cc1cc(C)c[n+](CC(=O)c2ccc(-c3ccccc3)cc2)c1	-28.7%	19.2%	29.6%	21.7%	50.1µM*	-17.2%
COC1=C(Nc2ccc(O)cc2)C(=O)c2ccccc2C1=O	?	39.8µM*	?	50.1µM*	28.2µM*	44.7µM*
O=C(CSc1ccc(-c2ccccn2)nn1)N1CCCc2ccccc21	9.1%	8.91µM*	?	13.9%	?	7.94µM*
CC(C)CC(=O)N1CCN(Cc2cccc(F)c2)CC1	-16.5%	56.2µM*	-1.5%	?	-45.6%[12.7 µM]	4.47µM*
O=C1c2ccccc2C(=O)N1c1nc(-c2cccs2)cs1	25.1µM*	-10.9%	-6.1%	20.9%	-12.8%[59 µM]	-33.8%
C=CCn1cccc(C(=O)Nc2ccc(Cl)cc2)c1=O	5.7%	9.5%	nt	45.7%	9.8%	13.7%
COc1ccc(-c2c(C#Cc3ccc(N(C)C)cc3)c3ccccc3n2C)cc1	nt	nt	-24.6%	?	nt	56.2µM*
O=C(N/N=C/c1ccco1)Nc1ccccc1	5.4%	2.4%	6.0%	-0.2%	79.4µM*	-10.5%
Cc1cccc(C)c1NC(=O)COC(=O)CSc1nnc(N)s1	-10.6%	12.0%	-7.9%	33.5%	17.6%[59 µM]	-4.8%
COc1ccc(N2CCN(S(=O)(=O)c3ccc4c(c3)CCCN4C(C)=O)CC2)cc1	nt	4.7%	nt	17.7%[57 µM]	?	-26.8%
CCOC(=O)c1ccc(NC(=S)N(CCCN2CCCC2)Cc2ccco2)cc1	-13.2%	-34.6%	35.5µM*	-2.2%	56.2µM*	-24.7%
SMILES	Sfp PPTase inh	BAZ2B inh	L3MBTL1 block	HP1b chromo inh	G9a block	JMJD2A Tudor inh
CCN1CCN(S(=O)(=O)c2ccc(Cl)c(C(=O)Nc3cc(Cl)ccc3N3CCOCC3)c2)CC1	11.1%	?	nt	14.1%	?	?
CCc1ccccc1N(C)C(=O)c1cn(CC(C)C)c(=O)c2cc(OC)c(OC)cc12	nt	4.7%	nt	27.9%	6.4%[59 µM]	-3.8%
COc1cccc(OC)c1C(=O)Nc1cccc(-c2nc3cc(C)cc(C)c3o2)c1	nt	-21.2%	nt	17.1%	-11.9%[59 µM]	-17.5%
O=C(NC12CC3CC(CC(C3)C1)C2)c1cnccn1	-7.0%	3.6%	3.7%	42.5%	28.7%[59 µM]	-34.8%
COCCNC(=O)c1ccccc1NC(=O)c1nsc2ccccc12	nt	-0.4%	nt	7.4%[57 µM]	2.4%[59 µM]	-1.0%
CCN(CC)C(=O)Nc1c(C)n(C)n(-c2ccccc2)c1=O	-8.9%	5.5%	-23.7%	14.2%	14.7%[59 µM]	3.4%
CC(=O)Nc1ccc(-c2sc(Nc3cccc4ccccc34)n[n+]2-c2ccccc2)cc1	-23.8%	?	-1.2%	22.9%	44.7µM*	-33.1%
O=[N+]([O-])c1ccc(O)c(C=Nc2ccc3c(c2)OCO3)c1	-6.8%	-11.4%	4.5%	17.3%	nt	-9.0%
CCc1nnc(NC(=O)C2CC(=O)N(C3CCCC3)C2)s1 (configuration not stated)	-4.4%	7.6%	nt	13.2%	?	2.1%
COc1ccc(OC)c(NC(=O)CCCc2nnc3n(C(C)C)c(=O)c4sccc4n23)c1	nt	-5.1%	nt	63.3%	-2.1%[59 µM]	7.3%
CCCCN1C[C@H](C)[C@@H](CC(=O)NCc2ccccc2)C1=O	16.6%	-25.0%	0.2%	62.0%	44.7µM*	-11.4%
O=C(Cc1ccc(Cl)cc1)NN1C(=O)c2ccccc2C1=O	9.0%	4.5%	5.1%	3.0%	8.1%[59 µM]	-14.8%
Cc1cccc(C)c1OCc1n[nH]c(=S)o1	10.4%	-2.9%	-4.7%	41.7%	2.24µM*	-27.8%
Cc1cc2oc(C(=O)Nc3ccc(S(=O)(=O)N(C)c4ccccc4)cc3)cc(=O)c2cc1C	nt	-0.5%	nt	20.2%	8.3%[59 µM]	5.9%
O=C(Nc1ccccc1)Nc1cccc2nsnc12	63.1µM*	23.9%	119.3%	95.7%	24.6%[12.7 µM]	63.9%
Cc1ccc(Cl)cc1N1CCN(c2ncnc3onc(C)c23)CC1	nt	-0.7%[57.1 µM]	nt	11.8%	-4.4%[59 µM]	-9.4%
O=C(O)C1=NN(c2ccccc2)C(=O)C1	-21.8%	?	-7.4%	?	50.1µM*	56.2µM*
O=C(O)CC/C(=C\c1ccc(N2CCCC2)c([N+](=O)[O-])c1)c1nc2ccccc2s1	-19.1%	39.8µM*	-25.7%	?	12.6µM*	-35.2%[57.1 µM]
C#CCSc1nnc(CNS(=O)(=O)c2ccc(Br)cc2)n1C	19.1%	-9.8%	nt	33.9%	5.2%	9.2%
N#CC(c1cccc(Cl)c1)c1ccc2c(C(F)(F)F)cc(C(F)(F)F)nc2n1 (configuration not stated)	-2.4%	10µM*	nt	10µM*	14.1µM*	28.2µM*
